Compound activity as filed in PubChem BioAssay.
Wee1 degr inh = blocks degradation of human Wee1 kinase | HeLa Luc-Wee1K328M stability, luciferase luminescence; 100% = proteasome inhibitor MG132 effect | reporter increase, % at 5 µM | AID 1321 | P30291 | 220,000 tested, 1.2% active;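 active = activation above the mean of all tested compounds plus 3 SD, set per screening run, cut at about 8.8% in these data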;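 also: cells exposed to compound for 20 h before luminescence read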
Target sequence (P30291 whole entry K328M): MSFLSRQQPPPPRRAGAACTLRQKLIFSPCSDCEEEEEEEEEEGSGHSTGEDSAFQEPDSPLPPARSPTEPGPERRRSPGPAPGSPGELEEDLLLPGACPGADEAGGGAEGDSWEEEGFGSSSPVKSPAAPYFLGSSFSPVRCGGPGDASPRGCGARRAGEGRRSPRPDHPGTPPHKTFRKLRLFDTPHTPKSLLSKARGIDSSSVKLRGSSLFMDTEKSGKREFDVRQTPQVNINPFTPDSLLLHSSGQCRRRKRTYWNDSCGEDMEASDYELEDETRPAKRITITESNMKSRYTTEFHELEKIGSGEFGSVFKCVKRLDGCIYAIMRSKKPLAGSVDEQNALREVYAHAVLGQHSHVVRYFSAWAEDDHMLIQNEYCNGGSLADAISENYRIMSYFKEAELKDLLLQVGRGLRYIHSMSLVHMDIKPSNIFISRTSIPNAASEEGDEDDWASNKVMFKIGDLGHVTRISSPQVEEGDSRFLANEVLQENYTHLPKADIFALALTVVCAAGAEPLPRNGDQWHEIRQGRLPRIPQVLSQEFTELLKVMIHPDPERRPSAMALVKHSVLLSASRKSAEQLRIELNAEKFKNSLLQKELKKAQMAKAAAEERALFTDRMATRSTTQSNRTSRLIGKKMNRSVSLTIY
DAX1 inh-1 = DAX1 (NR0B1) inhibition, primary screen; HEK293T StAR-luciferase reporter, SF-1/DAX-1 repression relief; inhibition, % at 6.8 µM; 370,000 tested, 1.1% active; AID 652010;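 active = inhibition above the mean over all tested compounds plus 3 SD, cut at about 3.6% in these data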;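 also: higher inhibition means more luminescence from relief of DAX-1 repression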
hcDAF12 agonist = activates DAF-12 receptor from parasite H. contortus. HEK293 hcDAF-12 lit1-tk-luc reporter, luminescence; 0% DMSO, 100% Δ7-dafachronic acid. activation, % at 6.8 µM. 370,000 tested, 1.4% active. AID 652067;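 active = activation above the mean of all tested compounds plus 3 SD, cut at about 5.5% in these data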
ssDAF-12 act = activates DAF-12 receptor from parasite S. stercoralis; HEK293 ssDAF-12/GRIP1 lit1-tk-luc reporter, luminescence; % of 3 µM dafachronic acid response; activation, % at 6.8 µM; 370,000 tested, 1% active;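 active = activation above the mean over all tested compounds plus 3 SD, cut at about 0.9% in these data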
DAX1 inh-2 = NR0B1 (DAX1) inhibition; P51843; HEK293 Gal4-DAX1 luciferase reporter, luminescence; inhibition, % at 6.75 µM; 340,000 tested, 0.99% active; AID 504766;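 active = inhibition above the mean over all tested compounds plus 3 SD, cut at about 4.2% in these data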;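 also: inhibition shows as a rise in luminescence from relieved DAX1 repression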
hgDAF-12 ag = agonists of H. glycines DAF-12 nuclear receptor. HEK293 GAL4-hgDAF12 UAS-luciferase reporter, agonist luminescence; normalized to butyrate control. 370,000 tested, 1.8% active. AID 687014. activation, % at 6.8 µM;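 active = activation above a cutoff set at the mean of all screened compounds plus 3 SD, cut at about 10% in these data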
LXRb hcDAF ctr = activates human LXR-beta, counter-screen for hcDAF-12 agonists. shares compounds with hcDAF12 agonist. 3,400 tested, under 10 active. activation, % at 6.8 µM. HEK293 Gal4-LXR tk-luc reporter, luminescence, 24 h; normalized: DMSO 0%, positive control 100%;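 active = mean percent activation of the reporter above a cutoff set as the average over tested compounds plus their standard deviation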
hcDAF12 ag = hcDAF-12 agonism, confirmation assay. shares compounds with hcDAF12 agonist. HEK293 hcDAF-12 lit1-tk-luc reporter, luminescence; % of Δ7-dafachronic acid response. activation, % at 6.8 µM. 3,400 tested, 61% active;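 active = mean activation across triplicate tests above the threshold derived from the earlier primary screen, cut at about 5.5% in these data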
Of the large screens only hits and unclear results are named; the others gave an inactive call (follow-up assays come after a bar, where shown). This is a sample that favours compounds with a hit; in the whole collection about 4.6% have one here.

Cc1cc(NC(=O)c2cccc(Cl)c2)n[nH]1	none (no result: Wee1 degr inh)
CC(C)C(=O)Nc1cccc(C(=O)Nc2nnc(C(C)C)s2)c1	none
Nc1ccccc1N1C(=O)c2cccc3cccc(c23)C1=O	hcDAF12 agonist 6.7 (no result: Wee1 degr inh, DAX1 inh-2) | LXRb hcDAF ctr inactive | hcDAF12 ag inactive
CN(C)c1cccc(C(=O)OCC(=O)NC(=O)NCc2ccccc2)c1	none (no result: Wee1 degr inh)
COCC(C)NC(=O)c1cc(-c2cccc(OC)c2)on1 (centres undefined)	none
COc1ccc(C2c3c(nc[nH]c3=O)Oc3nc[nH]c(=O)c32)cc1	none (no result: Wee1 degr inh, DAX1 inh-1, hcDAF12 agonist, ssDAF-12 act, hgDAF-12 ag)
CCOC(=O)[C@]12CCCC=C1N(Cc1ccco1)C(=O)[C@H](CC(=O)N1CCSCC1)C2	none (no result: Wee1 degr inh, DAX1 inh-2)
C/C(=N\Nc1nc(C(C)(C)C)cs1)c1ccccc1	hcDAF12 agonist 7.0, ssDAF-12 act 2.2, DAX1 inh-2 6.6, hgDAF-12 ag 13 (no result: Wee1 degr inh) | LXRb hcDAF ctr inactive | hcDAF12 ag 8.6
CC(C)O/C(=N/S(=O)(=O)c1ccc(Cl)cc1)c1ccccc1	none (no result: Wee1 degr inh)
O=C(Nc1ccc(F)cc1)OCc1cn(Cc2c(F)cccc2F)nn1	none (no result: Wee1 degr inh, DAX1 inh-2)
Cc1ccc(S(=O)(=O)CCC(=O)OCC(=O)c2c[nH]c3ccccc23)cc1	hcDAF12 agonist 9.4 | LXRb hcDAF ctr inactive | hcDAF12 ag 5.8
CC(C)Oc1ccc(C(=O)Nc2nc3ccccc3[nH]2)cc1	hcDAF12 agonist 8.7 (no result: Wee1 degr inh) | LXRb hcDAF ctr inactive | hcDAF12 ag inactive
O=C(O)c1ccc(-c2ccccc2)[nH]1	none
O=C1CC(c2cccs2)Sc2nc3ccccc3n21 (centres undefined)	hcDAF12 agonist 7.5, ssDAF-12 act 1.6 | LXRb hcDAF ctr inactive | hcDAF12 ag 7.4
Cn1cccc1C(=O)C(=O)Nc1cccc(Cl)c1Cl	hcDAF12 agonist 6.6 | LXRb hcDAF ctr inactive | hcDAF12 ag 12
Cc1oc2c(C)c(O)ccc2c(=O)c1N1C(=O)c2ccccc2C1=O	none
C=CC[C@H](CC(=O)OC(C)(C)C)C(=O)OC[C@H]1CCCN1C(=O)[C@H](CC=C)CC(=O)NCCO	none (no result: Wee1 degr inh)
C/C(=N\NC(=O)c1ccccc1O)C1C(=O)c2ccccc2C1=O	hcDAF12 agonist 6.9 | LXRb hcDAF ctr inactive | hcDAF12 ag inactive
CC1CCCC(C)N1C(=O)c1cc(-c2ccc3c(c2)OCO3)on1 (centres undefined)	hcDAF12 agonist 6.6, hgDAF-12 ag 11 (no result: Wee1 degr inh) | LXRb hcDAF ctr inactive | hcDAF12 ag inactive
CC(C)c1ccc2c(c1)[C@H]1OCC[C@H]1[C@@H](c1cccs1)N2	hcDAF12 agonist 14 | LXRb hcDAF ctr inactive | hcDAF12 ag inactive
Cc1ccc(OC(C)C(=O)N2CCc3ccccc32)cc1 (centres undefined)	hcDAF12 agonist 9.4 | LXRb hcDAF ctr inactive | hcDAF12 ag inactive
Cc1nn(-c2ccc(Cl)cc2)c(=O)c2ccccc12	hcDAF12 agonist 7.2, ssDAF-12 act 1.1 | LXRb hcDAF ctr inactive | hcDAF12 ag 9.9
Cc1c(N=C2NN=C(c3c[nH]c4ccccc34)CS2)c(=O)n(-c2ccccc2)n1C	hcDAF12 agonist 7.0 | LXRb hcDAF ctr inactive | hcDAF12 ag inactive
CCN1CCN(C(=O)C2CCN(c3nnc(-n4c(C)ccc4C)s3)CC2)CC1	hcDAF12 agonist 11 (no result: Wee1 degr inh) | LXRb hcDAF ctr inactive | hcDAF12 ag inactive
O=C(O)c1ccc(Nc2nc(-c3cccnc3)cs2)cc1	none (no result: Wee1 degr inh)
O=C(O)c1cc(N2CCCC2)ccn1	none (no result: Wee1 degr inh)
CCOC(=O)C1=CCN(S(=O)(=O)c2ccccc2Cl)C1c1ccccc1 (centres undefined)	none (no result: Wee1 degr inh, DAX1 inh-2)
Cc1ccc2c(c1)N(CCCC(=O)NCc1cccs1)C(=O)CO2	none (no result: Wee1 degr inh, DAX1 inh-2)
COc1ccc(S(=O)(=O)N(C)C[C@@H]2OCc3cnnn3CCCC(=O)N([C@H](C)CO)C[C@@H]2C)cc1	none (no result: Wee1 degr inh)
O=C(NN=C1CCCC1)c1ccc(Cl)cc1	none (no result: Wee1 degr inh)
CCOC1=C2[C@@H](CN(S(=O)(=O)c3ccc(C)cc3)[C@H]2c2ccccc2F)[C@H]2C(=O)NC(=O)[C@H]2C1	none (no result: Wee1 degr inh, DAX1 inh-2)
O=[N+]([O-])c1cccc(C2Nc3cccc4cccc(c34)N2)c1	none
O=C(NCCCc1ccccc1)O[C@@H]1CC[C@@]23CCCN2C(=O)CCC[C@H]3C1	none (no result: Wee1 degr inh, DAX1 inh-1, DAX1 inh-2)
O=C(/C=C/c1ccco1)NC(=S)Nc1ccccc1O	hcDAF12 agonist 6.8 (no result: DAX1 inh-2) | LXRb hcDAF ctr inactive | hcDAF12 ag inactive
CSc1ccccc1NC(=O)c1cc(CC(C)C)on1	hcDAF12 agonist 7.5, hgDAF-12 ag 11 | LXRb hcDAF ctr inactive | hcDAF12 ag inactive
COC(=O)c1cc2c(s1)-c1ccc(OC)cc1CC2	hcDAF12 agonist 7.1, DAX1 inh-2 7.7 | LXRb hcDAF ctr inactive | hcDAF12 ag inactive
COc1ccc(NC(=O)COc2ccc(C)cc2)c([N+](=O)[O-])c1	none (no result: DAX1 inh-2)
Cc1ccc(C)c(NCC(=O)c2ccc(Cl)cc2)c1	hcDAF12 agonist 7.1, hgDAF-12 ag 12 (no result: Wee1 degr inh) | LXRb hcDAF ctr inactive | hcDAF12 ag inactive
Cc1cccc(-c2cc3c(nn2)-c2ccccc2C3=O)c1	hcDAF12 agonist 6.6, ssDAF-12 act 1.7 | LXRb hcDAF ctr inactive | hcDAF12 ag 8.6
Cc1ccc(SCCSc2nc(N)cc(=O)[nH]2)cc1	none (no result: Wee1 degr inh)
O=C(COC(=O)c1ccc[n+]([O-])c1)Nc1cc([N+](=O)[O-])ccc1Cl	none (no result: Wee1 degr inh)
O=C1CCNc2c(Cl)cccc21	none
O=C(Nc1ccsc1C(=O)O)c1cccc(Oc2ccccc2)c1	hcDAF12 agonist 7.8, hgDAF-12 ag 13 (no result: Wee1 degr inh) | LXRb hcDAF ctr inactive | hcDAF12 ag 7.3
O=C(CNc1ccc2ccccc2c1)N/N=C/c1cc2ccccc2nc1Cl	hcDAF12 agonist 13 | LXRb hcDAF ctr inactive | hcDAF12 ag inactive
O=C(Nc1ccsc1C(=O)O)c1ccc(Cl)cc1	hcDAF12 agonist 9.1, ssDAF-12 act 3.0 (no result: Wee1 degr inh) | LXRb hcDAF ctr inactive | hcDAF12 ag 12
NC(=O)c1ccccc1N/C=C/C(=O)c1cccs1	hcDAF12 agonist 8.3 | LXRb hcDAF ctr inactive | hcDAF12 ag 5.6
C#CCNC(=O)C[C@H]1C[C@@]2(C(=O)OC)C(=C[C@H](COCc3ccccc3)O[C@@H]2C)N(Cc2ccccc2)C1=O	none (no result: Wee1 degr inh, DAX1 inh-2)
Cc1cc(C)cc(C(=O)Oc2cc(C)[nH]c(=O)c2[N+](=O)[O-])c1	hcDAF12 agonist 8.5 (no result: Wee1 degr inh) | LXRb hcDAF ctr inactive | hcDAF12 ag inactive
OC[C@@H]1CN(CCNc2ccccc2)C[C@H](n2cnc3c(NCc4ccncc4)ncnc32)O1	none (no result: Wee1 degr inh, DAX1 inh-2)
O=C(/C=C/Nc1ccc(F)cc1)c1cccs1	DAX1 inh-1 4.5, hcDAF12 agonist 11, ssDAF-12 act 1.7, hgDAF-12 ag 12 | LXRb hcDAF ctr inactive | hcDAF12 ag 18
